The values that follow come from PubChem BioAssay.

The nature of the experiment: HepG2 cell viability effects, profiling panel, calcein-AM fluorescence, 48 h, basal (AID 1164). Further: test concentration not given here. The following applies: higher = more signal.
With `COc1ccc([Si](C)(C)[C@@H]2[C@@H](CCn3cc([C@H](O)c4ccccc4)nn3)O[C@]3(C(=O)N(c4ccccc4)c4ccccc43)[C@H]2C)cc1`, the z-score was -2.22.

Turning to `CCN(CC)c1ccc(N2CC=CC34O[C@@H]5C=CCCOC(=O)C5[C@H]3C(=O)N(CCO)[C@@H]4C2=O)cc1` (stereo partly specified), the z-score is -0.618.

For `COc1ccc([Si](C)(C)[C@H]2[C@H](CCO)O[C@@]3(C(=O)N(Cc4ccc(N5C(=O)c6ccccc6Oc6ccccc65)cc4)c4ccccc43)[C@@H]2C)cc1`, the z-score was -2.71. Regarding `CC(C)CNC(=O)[C@@]1(C)c2ccccc2C(=O)N(Cc2cc(C(F)(F)F)cc(C(F)(F)F)c2)[C@H]1c1ccc(CO)cc1`, the z-score was 1.2.

As to `[N-]=[N+]=NC[C@H](Cc1ccccc1)NC(=O)c1ccccc1`, the z-score was 0.611.

Regarding `CN(C)C(=O)[C@]1(CCS(=O)(=O)c2ccccc2)N=C(c2ccc(OCCCO)cc2)O[C@@H]1c1ccccc1`, the z-score is -0.416.

Regarding `O=C(CS)NCCCCCNC(=O)[C@@H]1C[C@@H]2C(=O)N[C@@H](Cc3ccccc3)C(=O)N2[C@@H]1c1cccc(OCCO)c1`, the z-score was 1.18. With `CN1C(=O)C2C=CC(C(O)c3ccc(F)cc3)N(NC(=O)OC(C)(C)C)C2C1=O` (stereo unspecified), the z-score was 0.0643.

As for `[N-]=[N+]=NCc1ccccc1[C@@H]1OC(c2ccc(OCCCO)cc2)=N[C@]1(Cc1ccccc1)C(=O)NCCN1CCOCC1`, the z-score is 0.91. In the case of `[N-]=[N+]=Nc1ccccc1[C@@H]1OC(c2ccc(OCCCO)cc2)=N[C@]1(Cc1ccccc1)C(=O)NCc1ccccc1` it was -2.13; in that of `CO[C@H]1O[C@H](CO)[C@@H](OC(=O)Nc2ccc(C#N)cc2)[C@@H]2OC(=O)[C@H](Cc3cccc(Br)c3)C/C=C/C[C@@H](Cc3cccc(Br)c3)C(=O)O[C@@H]12`, 1.29. Regarding `CC(C)C[C@@H]1NC(=O)[C@@]23C(=O)N[C@@H](Cc4ccccc4)C2[C@H](C)[C@@]2(C)O[C@H]2C3/C=C/C/C=C\CNC(=O)[C@@H](C)NC1=O` (stereo partly specified), the z-score is -0.0346. `COCCOC(=O)N1C(=O)[C@@]2(c3cc(C#CCC(C(=O)OC)C(=O)OC)ccc31)[C@H](c1ccc(O)cc1)N1[C@H](c3ccccc3)[C@H](c3ccccc3)OC(=O)[C@H]1[C@@H]2C(=O)NC[C@H](O)c1ccccc1`: the z-score was -0.0754. As to `C=CCC(OC(C)=O)[C@@H]1[C@@H](N(Cc2ccc(-c3cccc(C(F)(F)F)c3)o2)C(=O)c2ccc(C)cc2)c2cc(OCCCO)ccc2N1C(=O)Cc1ccc(OC)cc1` (stereo partly specified), the z-score is 2.12. `CCCCC(=O)N(CCN1CCOCC1)[C@@H]1CC(C(=O)NCCO)=C[C@H](Oc2c(I)cc(CO)cc2OC)[C@H]1O`: the z-score is 0.569. On to `O=C1NC(=O)C2C1C=CC(C(O)c1ccccn1)N2Nc1ccc(Cl)cc1Cl` (stereo unspecified), for which the z-score was -0.707. Take `C=CCC(OC(C)=O)[C@@H]1[C@@H](N(Cc2ccc(-c3cccc(C(F)(F)F)c3)o2)C(=O)Cc2ccc(OC)cc2)c2cc(OCCCO)ccc2N1C(=O)Cc1ccc2ccccc2c1` (stereo partly specified): the z-score was 0.73. With `C=C[C@@H](C)[C@H](O)c1ccc(OCCO)cc1`, the z-score is -0.0484.

For the compound `O=C1O[C@H](c2ccccc2)[C@H](c2ccccc2)N2[C@H]1[C@@H](C(=O)N1CCCCCCC1)[C@]1(C(=O)Nc3ccc(C#CC4(O)CCCCCC4)cc31)[C@H]2c1ccccc1OCCO`, the z-score was 0.703. As to `O=C1O[C@H](c2ccccc2)[C@H](c2ccccc2)N2[C@H]1[C@@H](C(=O)N1CCCCCCC1)[C@]1(C(=O)Nc3ccc(C#CC4(O)CCCCCC4)cc31)[C@H]2c1ccc(O)cc1`, the z-score was 1.68. As for `COCCOC(=O)N1C(=O)[C@@]2(c3ccccc31)[C@H](c1ccc(OCCO)cc1)N1[C@H](c3ccccc3)[C@H](c3ccccc3)OC(=O)[C@H]1[C@@H]2C(=O)N1CCCCCCC1`, the z-score was 0.0373. On to `CC(=O)NCCCC[C@@H]1NC(=O)[C@@H]2C[C@H](C(=O)NCCCCCCN)[C@H](c3cccc(OCCO)c3)N2C1=O`, for which the z-score was 0.268. Turning to `[N-]=[N+]=Nc1ccccc1C[C@]1(C(=O)O)N=C(c2ccc(OCCCO)cc2)O[C@H]1c1ccccc1N=[N+]=[N-]`, the z-score was 0.0698. On to `CCN(CC)c1ccc(N2CC=CC34O[C@@H]5/C=C\CCC(C)OC(=O)C5[C@H]3C(=O)N(C(C)CO)[C@@H]4C2=O)cc1` (stereo partly specified), for which the z-score is 1.48.

Consider `O=C(O)[C@H]1C[C@H]2C(=O)N[C@@H](Cc3ccccc3)C(=O)N2[C@H]1c1cccc(OCCO)c1`, for which the z-score is 0.259.

For `CCCCCCCCCCC(O)C1C=CC2C(=O)N(C)C(=O)C2N1Nc1cc(OC)c(OC)c(OC)c1` (stereo unspecified), the z-score was -3.26.

On to `C=CCN1C(=O)[C@]2(O[C@H](CCO)[C@@H]([Si](C)(C)c3ccc(OC)cc3)[C@@H]2C)c2cc(N3C(=O)COc4ccccc43)ccc21`, for which the z-score was -4.67. Take `CCOC(=O)C1=CCC(c2ccccc2)N(S(=O)(=O)c2ccc([N+](=O)[O-])cc2)C1` (stereo unspecified): the z-score is -1.07.

In the case of `CCOC(=O)C1=C[C@@H](c2ccccc2)N(S(=O)(=O)c2ccc(C)cc2)[C@H]1c1ccccc1`, the z-score was -0.813. Under `C=CCNC(=O)[C@@H]1[C@H]2C(=O)O[C@H](c3ccccc3)[C@H](c3ccccc3)N2[C@H](c2ccc(O)cc2)[C@@]12C(=O)Nc1ccc(C#CCC(C(=O)OC)C(=O)OC)cc12` stands -0.6.

For the compound `C=C[C@@H](C)[C@@H](OC(=O)Nc1ccc(SC)cc1)c1ccc(OCCO)cc1`, the z-score is -1.37. `COc1cc(NN2C(C(O)c3cc(OC)c(OC)c(OC)c3)C=CC3C(=O)N(c4ccccc4)C(=O)C32)cc(OC)c1OC` (stereo unspecified): the z-score is -0.455. On to `COc1ccc([Si](C)(C)[C@@H]2[C@@H](CC(=O)N3Cc4ccccc4C[C@H]3CO)O[C@]3(C(=O)N(Cc4ccc(N5CCC5=O)cc4)c4ccccc43)[C@H]2C)cc1`, for which the z-score is 0.437.

With `CN(C)C(=O)[C@@]1(CCC(=O)OC(C)(C)C)N=C(c2ccc(OCCCO)cc2)O[C@H]1c1ccccc1CN=[N+]=[N-]`, the z-score is 0.423.

As to `CCOC(=O)C[C@H]1[C@H](OC(=O)c2ccccc2-c2ccccc2)[C@@H](NC(=O)c2ccccc2)c2cc(OCCCO)ccc2N1C(=O)c1ccccc1`, the z-score is -0.56. Turning to `CN(C)CCCC[C@@H]1NC(=O)[C@@H]2C[C@H](C(=O)O)[C@H](c3cccc(OCCO)c3)N2C1=O`, the z-score was 0.201.
